Source: PubChem BioAssay
RTF Ca sens inh = cardiac RTF calcium sensitivity inhibitors, primary screen, biochemical, IANBD-TnC fluorescence, EC70 calcium; Troponin I, cardiac muscle (Homo sapiens) + Troponin T, cardiac muscle (Homo sapiens) + …; IANBD-labeled cardiac RTF, Ca2+ fluorescence; inhibition, % at 7.15 µM; hit rate 0.12% among 340,000; AID 493244, 2011;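 active means inhibition above the mean inhibition of all tested compounds plus 3 SD, cut at about 17% in these data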;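 further: assay run at fixed EC70 calcium of 1.6 mM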
IDE cell inh = human IDE inhibitors in live cells, primary screen, fluorescence polarization, HEK cells, FAbetaB substrate | AID 434962, 2010 | Insulin-degrading enzyme (Homo sapiens), P14735 | FAbetaB cleavage | inhibition, % at 5.59 µM | hit rate 0.41% among 320,000;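 active means percent inhibition above the average of all tested compounds plus 3 SD, set per screening campaign, cut at about 16% in these data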;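 further: IDE supplied by intact live HEK cells; FP after avidin binding of uncleaved biotin substrate so inhibition keeps polarization high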
cardiac RTF act = cardiac RTF calcium sensitivity activators, primary screen, biochemical, IANBD-TnC fluorescence, EC20 calcium; activation, % at 7.2 µM; AID 493008, 2010; IANBD-labeled TnC RTF fluorescence at EC20 calcium; 0% EC20 calcium, 100% full calcium; hit rate 0.24% among 340,000; Troponin I, cardiac muscle (Homo sapiens) + Troponin T, cardiac muscle (Homo sapiens) + …;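 active means activation above the mean over all tested compounds plus 3 SD, cut at about 30% in these data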;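 further: rise in fluorescence read as greater calcium sensitivity of cardiac thin filaments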
CRFR2-BP ag = agonists of CRF-BP/CRF-R2 complex, primary screen, cell-based, HEK293, calcium dye fluorescence, uHTS. CRF-binding protein / CRF receptor 2 complex (human). calcium dye fluorescence (FLIPR); percent of saturating CRF peptide response. activation, % at 13.2 µM. hit rate 0.46% among 350,000. AID 588473, 2011;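 active means activation of at least 50%, plus an integration ratio under a set limit after plate pattern correction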
TPT1 inhibitor = Candida albicans TPT1 enzyme inhibitors, primary screen, biochemical, fluorescence polarization | tRNA 2'-phosphotransferase TPT1 (Candida albicans SC5314) | hit rate 0.81% among 300,000 | recombinant caTPT1, FP RNA substrate dephosphorylation | inhibition, % at 5 µM | AID 1962, 2009;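 active means inhibition above the mean of all tested compounds plus 3 SD, set per screening campaign, cut at about 24% in these data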
IDE cell activ = human IDE activators in live cells, primary screen, fluorescence polarization, HEK cells, FAbeta-B substrate | Insulin-degrading enzyme (Homo sapiens), P14735 | FAbeta-B cleavage; 0% vehicle, 100% cell-free pure enzyme wells | activation, % at 5.96 µM | hit rate 0.073% among 340,000 | AID 493087, 2011;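 active means activation above the mean of all tested compounds plus 3 SD, set per screening campaign, cut at about 17% in these data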
caTPT1 confirm = Candida albicans TPT1 inhibitors, confirmation, biochemical, fluorescence polarization, triplicate. shares compounds with TPT1 inhibitor. recombinant caTPT1, RNase T1 coupled. inhibition, % at 5 µM. hit rate 74% among 2,400. AID 2149, 2009;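 active means inhibition above the primary screen limit, the mean inhibition of all tested compounds plus 3 SD, cut at about 25% in these data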
RNase T1 counter = RNase T1 inhibitors, counter-screen for TPT1 inhibitor project, biochemical, fluorescence polarization; shares compounds with TPT1 inhibitor; hit rate 83% among 2,400; AID 2153, 2009; inhibition, % at 5 µM; RNase T1 cleavage, 1536-well;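 active means inhibition above the solvent-only control well mean plus 3 SD, limit set per screening run, cut at about 23% in these data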;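 further: inhibitors block cleavage so intact labeled substrate keeps polarization high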
Hits are given with their value; n = inactive; x = no result given. A selection: hits, their analogues and other compounds. The true share with any hit is near 1.5%.

SMILES	RTF Ca sens inh	IDE cell inh	cardiac RTF act	CRFR2-BP ag	TPT1 inhibitor	IDE cell activ	caTPT1 confirm	RNase T1 counter
CCCCCCn1c(O)c(C=NCCCn2ccnc2)c(=O)[nH]c1=O	n	n	n	n	133.5	n	72.9	89.0
Nc1cc(C(=O)Nc2ccccc2F)ccc1N1CC2CC(C1)c1cccc(=O)n1C2 (centres undefined)	x	x	x	n	x	x	x	x
Cc1nccn1Cc1ccc(Cl)nc1	n	n	n	n	n	n	x	x
O=C1NC(=O)C(=Cc2ccc(N3CCOCC3)o2)C(=O)N1	n	n	47	n	180	n	146	144
COc1ccc([N+](=O)[O-])cc1N=Cc1c(O)n(CCc2ccccc2)c(=O)n(C(C)C)c1=O	n	n	n	n	37.9	n	n	n
COc1cc(OC)c(OC)cc1/C=C1\C(=O)NC(=O)N(Cc2ccccc2)C1=O	n	n	n	n	n	n	x	x
O=c1[nH]c(=O)n(Cc2ccccc2)c(O)c1C=NCCCO	n	n	n	n	48.5	n	61.6	75.8
COc1ccc(CN2C(=O)NC(=O)/C(=C/c3ccc([N+](=O)[O-])s3)C2=O)cc1	n	n	n	n	27	n	56	72
CC(=O)c1c(O)n(-c2cccc(Cl)c2)c(=O)[nH]c1=O (tested in a mixture with another compound)	n	n	n	n	28.4	n	33.8	42.7
COc1ccc(/C=C2/C(=O)N(Cc3ccco3)C(=O)N(C(C)C)C2=O)cc1	n	n	n	n	57	n	n	n
O=C(O)C(O)(c1ccc(Cl)cc1)C1(O)CCCC1 (centres undefined)	x	x	x	n	x	x	x	x
Cc1nn(Cc2ccccc2)c(C)c1C(=O)NC1CCCc2ccccc21 (centres undefined)	n	n	n	n	n	n	x	x
Cc1ccc(-n2c(O)c(C=NCCN(C)C)c(=O)[nH]c2=O)cc1	n	n	n	n	n	n	x	x
O=C1NC(=O)N(c2ccc3c(c2)OCO3)C(=O)/C1=C\c1ccsc1	x	n	x	n	n	x	x	x
Cc1cccc(-n2c(C)nc3ccc(Cl)cc3c2=O)c1	n	n	n	n	n	n	x	x
CN(C)c1ccc(/C=C2\C(=O)NC(=O)N(CCc3ccc(F)cc3)C2=O)cc1	n	n	n	n	30	n	67	86
COc1cccc(N2C(=O)/C(=C/c3ccc(C)o3)C(=O)NC2=S)c1	n	n	n	n	35.4	n	34.8	44.5
CC1CN(O)C2CCc3nonc3C12O (centres undefined)	n	n	n	n	n	n	x	x
O=C(c1ccc2c(c1)OCO2)C1CCCN(CC2CCCCC2)C1 (centres undefined)	n	n	n	n	n	n	x	x
COc1ccc(Cn2c(O)c(C=NCCCn3ccnc3)c(=O)[nH]c2=O)cc1	n	n	n	n	n	n	x	x
O=C1NC(=O)N(c2ccc3c(c2)OCO3)C(=O)/C1=C/c1ccc(N2CCCCC2)o1	n	n	78	n	132	n	146	142
COc1cc(/C=C/C(=O)c2c(O)n(CCc3ccccc3)c(=O)[nH]c2=O)ccc1O	n	n	n	n	63	n	69	89
CC(=NCC1CCCO1)c1c(O)n(Cc2ccccc2)c(=O)[nH]c1=O (centres undefined)	n	n	n	n	n	n	x	x
CCN1C(=O)/C(=C/c2ccc(N(CC)CC)cc2OC)C(=O)NC1=S	n	n	n	n	44.1	n	94.7	101.0
COc1cc(OC)c(OC)cc1/C=C1/C(=O)NC(=O)N(Cc2ccccc2)C1=O	n	n	n	n	26	n	30	41
SMILES	RTF Ca sens inh	IDE cell inh	cardiac RTF act	CRFR2-BP ag	TPT1 inhibitor	IDE cell activ	caTPT1 confirm	RNase T1 counter
COc1ccc2c(c1)[nH]c1c(C)nccc12	n	n	n	n	n	n	x	x
O=C1OC(c2ccc([N+](=O)[O-])cc2)=N/C1=C/N1CC2CC(C1)c1cccc(=O)n1C2 (centres undefined)	n	n	n	n	33.7	n	42.4	54.1
CCN(CC)c1ccc(N=Cc2c(O)n(-c3ccccc3C)c(=O)[nH]c2=O)cc1	n	n	n	n	68.8	n	72.3	83.8
Cn1cccc1CNCCc1ccccc1F	n	n	n	n	n	n	x	x
O=C(N/N=C/c1c(O)n(CCc2ccccc2)c(=O)[nH]c1=O)c1ccccc1O	n	n	n	n	38.4	n	43.0	55.7
COc1ccc(CN2C(=O)NC(=O)/C(=C\c3cc(OC)c(OC)c(OC)c3)C2=O)cc1	n	n	n	n	n	n	x	x
CC12CCC3c4ccc(OC(=O)N(CCCl)CCCl)cc4CCC3C1CCC2O (centres undefined)	n	x	n	n	x	n	x	x
O=C1C2C3CCC(O3)C2C(=O)N1c1cccc(F)c1 (centres undefined)	x	n	x	n	n	x	x	x
O=C1NC(=O)N(CCc2ccc(F)cc2)C(=O)/C1=C/c1ccco1	n	n	n	n	61	n	n	n
COc1ccc(CN2CCCC(C(=O)c3ccc(Cl)cc3)C2)c(O)c1 (centres undefined)	n	n	n	n	n	n	x	x
Cc1cc(C=C(C#N)C#N)ccc1N1CCCC1	n	n	n	76.0	126.0	n	120.3	139.2
CCN(CC)c1ccc(N=Cc2c(O)n(-c3ccccc3)c(=O)[nH]c2=O)cc1	n	n	n	n	39.4	n	59.3	71.2
CCOc1ccccc1-n1c(O)c(C=Nc2ccc(N(CC)CC)cc2)c(=O)[nH]c1=O	n	n	n	n	81.3	n	75.2	89.3
COc1ccccc1/C=C1\C(=O)NC(=S)N(c2ccccc2)C1=O	n	n	n	n	n	n	x	x
COc1ccc(N2C(=O)/C(=C/c3ccc(N(C)C)o3)C(=O)NC2=S)cc1	n	n	54.9	n	133.9	n	142.5	137.9
COCCN1C(=O)NC(=O)/C(=C\c2ccc(F)cc2)C1=O	n	n	n	n	n	n	x	x
